# According to PubChem BioAssay AID1159580 (chemical genetic matrix, 2015):
# In all, about 5,500 compounds went through this assay and about 2,000 (36%) were called active. Not shown: some 18% with an inconclusive outcome. Some of the results follow. Unmarked numbers belong to inactive results. No stated cut-off is given here; in the data, active means normalized growth mostly below about 0.91 (no sharp cut-off); inconclusive means no clear call, values can overlap the other calls; inactive means mostly above about 0.92.
# Assay: chemical genetic growth profiling, strain panel (AID 1159580);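 further: tested at 20 µM; growth read once vehicle control cultures reached saturation at 30 °C; 1 = growth at the plate median or of vehicle wells; lower values mean less growth of the strain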
# Conditions: growth OD
# [1] = S. cerevisiae deletion strains, locus YJR075W, strain HOC1, hits give low values
# [2] = S. cerevisiae deletion strains, locus YNL153C, strain GIM3, hits give low values
# [3] = S. cerevisiae deletion strains, locus YPL055C, strain LGE1, hits give low values
# [4] = S. cerevisiae deletion strains, locus YPL241C, strain CIN2, hits give low values
# [5] = S. cerevisiae deletion strains, locus YDL101C, strain DUN1, hits give low values
# [6] = S. cerevisiae deletion strains, locus YHR030C, strain SLT2, hits give low values
compound,measurement,setting,value
COCC(=O)O[C@]1(CCN(C)CCCc2nc3ccccc3[nH]2)CCc2cc(F)ccc2[C@@H]1C(C)C,normalized growth,"S. cerevisiae deletion strains, locus YAL040C, strain CLN3, hits give low values",1
same,normalized growth,"S. cerevisiae deletion strains, locus YCL061C, strain MRC1 (second series), hits give low values",1
same,normalized growth,"S. cerevisiae deletion strains, locus YDR363W, strain ESC2, hits give low values",1
same,normalized growth,"S. cerevisiae deletion strains, locus YER002W, strain NOP16, hits give low values",1.02
same,normalized growth,[1],0.967
same,normalized growth,[2],0.941
same,normalized growth,"S. cerevisiae deletion strains, locus YNL175C, strain NOP13, hits give low values",1.03
same,normalized growth,"S. cerevisiae deletion strains, locus YNL197C, strain WHI3, hits give low values",1.04
same,normalized growth,"S. cerevisiae deletion strains, locus YNL224C, strain SQS1, hits give low values",1.03
same,normalized growth,"S. cerevisiae deletion strains, locus YOR083W, strain WHI5 (second series), hits give low values",1.03
same,normalized growth,[3],0.929
same,normalized growth,[4],0.985
O=C(CCSc1cccs1)Nc1cccc(C(F)(F)F)c1,normalized growth,"S. cerevisiae deletion strains, locus YAR019C, strain CDC15, hits give low values",0.936
same,normalized growth,"S. cerevisiae deletion strains, locus YBL105C, strain PKC1, hits give low values",0.922
same,normalized growth,"S. cerevisiae deletion strains, locus YBR135W, strain CKS1, hits give low values",0.929
same,normalized growth,"S. cerevisiae deletion strains, locus YBR136W, strain MEC1, hits give low values",0.911
same,normalized growth,"S. cerevisiae deletion strains, locus YBR160W, strain CDC28, hits give low values",0.926
same,normalized growth,"S. cerevisiae deletion strains, locus YDL017W, strain CDC7, hits give low values",0.922
same,normalized growth,"S. cerevisiae deletion strains, locus YDL028C, strain MPS1, hits give low values",0.93
same,normalized growth,[5],0.921
same,normalized growth,"S. cerevisiae deletion strains, locus YDL108W, strain KIN28, hits give low values",0.946
same,normalized growth,"S. cerevisiae deletion strains, locus YDL132W, strain cdc53, hits give low values",0.92
same,normalized growth,"S. cerevisiae deletion strains, locus YDL214C, strain PRR2, hits give low values",0.911
same,normalized growth,"S. cerevisiae deletion strains, locus YDR052C, strain DBF4, hits give low values",0.948
same,normalized growth,"S. cerevisiae deletion strains, locus YDR054C, strain cdc34, hits give low values",0.916
same,normalized growth,"S. cerevisiae deletion strains, locus YDR226W, strain ADK1, hits give low values",0.93
same,normalized growth,"S. cerevisiae deletion strains, locus YDR477W, strain SNF1, hits give low values",0.966
same,normalized growth,"S. cerevisiae deletion strains, locus YER123W, strain YCK3, hits give low values",0.915
same,normalized growth,"S. cerevisiae deletion strains, locus YER133W, strain GLC7, hits give low values",0.965
same,normalized growth,"S. cerevisiae deletion strains, locus YFL009W, strain cdc4, hits give low values",0.945
same,normalized growth,"S. cerevisiae deletion strains, locus YFL029C, strain CAK1, hits give low values",0.925
same,normalized growth,"S. cerevisiae deletion strains, locus YFR003C, strain YPI1, hits give low values",0.93
same,normalized growth,"S. cerevisiae deletion strains, locus YFR019W, strain FAB1, hits give low values",0.931
same,normalized growth,"S. cerevisiae deletion strains, locus YFR028C, strain CDC14, hits give low values",0.952
same,normalized growth,"S. cerevisiae deletion strains, locus YGR040W, strain KSS1, hits give low values",0.961
same,normalized growth,"S. cerevisiae deletion strains, locus YGR052W, strain FMP48, hits give low values",0.952
same,normalized growth,"S. cerevisiae deletion strains, locus YGR092W, strain DBF2, hits give low values",0.872
same,normalized growth,[6],0.84 (active)
same,normalized growth,"S. cerevisiae deletion strains, locus YHR079C, strain IRE1, hits give low values",0.853
same,normalized growth,"S. cerevisiae deletion strains, locus YHR082C, strain KSP1, hits give low values",0.884
same,normalized growth,"S. cerevisiae deletion strains, locus YHR205W, strain SCH9, hits give low values",0.807
same,normalized growth,"S. cerevisiae deletion strains, locus YIL147C, strain SLN1, hits give low values",0.927
same,normalized growth,"S. cerevisiae deletion strains, locus YJL095W, strain BCK1, hits give low values",0.888
same,normalized growth,"S. cerevisiae deletion strains, locus YJL128C, strain PBS2, hits give low values",0.865
same,normalized growth,"S. cerevisiae deletion strains, locus YJL157C, strain FAR1, hits give low values",0.949
same,normalized growth,"S. cerevisiae deletion strains, locus YJR016C, strain ILV3, hits give low values",0.92
same,normalized growth,"S. cerevisiae deletion strains, locus YJR066W, strain TOR1 (second series), hits give low values",0.992
same,normalized growth,"S. cerevisiae deletion strains, locus YJR066W, strain TOR1, hits give low values",0.905
same,normalized growth,"S. cerevisiae deletion strains, locus YKL048C, strain ELM1, hits give low values",0.92
same,normalized growth,"S. cerevisiae deletion strains, locus YKL067W, strain YNK1, hits give low values",0.927
same,normalized growth,"S. cerevisiae deletion strains, locus YKL101W, strain HSL1, hits give low values",0.911
same,normalized growth,"S. cerevisiae deletion strains, locus YKL193C, strain SDS22, hits give low values",0.913
same,normalized growth,"S. cerevisiae deletion strains, locus YKL203C, strain TOR2, hits give low values",1.01
same,normalized growth,"S. cerevisiae deletion strains, locus YLR113W, strain HOG1, hits give low values",0.711 (active)
same,normalized growth,"S. cerevisiae deletion strains, locus YLR133W, strain CKI1, hits give low values",0.936
same,normalized growth,"S. cerevisiae deletion strains, locus YLR403W, strain SFP1, hits give low values",0.965
same,normalized growth,"S. cerevisiae deletion strains, locus YML070W, strain DAK1, hits give low values",0.891
same,normalized growth,"S. cerevisiae deletion strains, locus YMR001C, strain CDC5, hits give low values",0.924
same,normalized growth,"S. cerevisiae deletion strains, locus YMR205C, strain PFK2 (second series), hits give low values",0.913
same,normalized growth,"S. cerevisiae deletion strains, locus YMR277W, strain FCP1, hits give low values",0.919
same,normalized growth,"S. cerevisiae deletion strains, locus YNL006W, strain LST8, hits give low values",0.938
same,normalized growth,"S. cerevisiae deletion strains, locus YNL020C, strain ARK1, hits give low values",0.923
same,normalized growth,"S. cerevisiae deletion strains, locus YNL161W, strain CBK1, hits give low values",0.918
same,normalized growth,"S. cerevisiae deletion strains, locus YNL183C, strain NPR1, hits give low values",0.857
same,normalized growth,"S. cerevisiae deletion strains, locus YNL207W, strain RIO2, hits give low values",0.921
same,normalized growth,"S. cerevisiae deletion strains, locus YNL222W, strain SSU72, hits give low values",0.923
same,normalized growth,"S. cerevisiae deletion strains, locus YNL307C, strain MCK1 (second series), hits give low values",0.88
same,normalized growth,"S. cerevisiae deletion strains, locus YOL078W, strain AVO1, hits give low values",0.917
same,normalized growth,"S. cerevisiae deletion strains, locus YOL136C, strain PFK27, hits give low values",0.889
same,normalized growth,"S. cerevisiae deletion strains, locus YOR061W, strain CKA2, hits give low values",0.927
same,normalized growth,"S. cerevisiae deletion strains, locus YOR119C, strain RIO1, hits give low values",0.964
same,normalized growth,"S. cerevisiae deletion strains, locus YOR231W, strain MKK1, hits give low values",0.854
same,normalized growth,"S. cerevisiae deletion strains, locus YOR329C, strain SCD5, hits give low values",0.921
same,normalized growth,"S. cerevisiae deletion strains, locus YPL031C, strain PHO85, hits give low values",0.961
same,normalized growth,"S. cerevisiae deletion strains, locus YPL153C, strain RAD53, hits give low values",0.962
same,normalized growth,"S. cerevisiae deletion strains, locus YPL204W, strain HRR25, hits give low values",0.953
same,normalized growth,"S. cerevisiae deletion strains, locus YPL209C, strain IPL1, hits give low values",0.92
same,normalized growth,"S. cerevisiae deletion strains, locus YPL256C, strain CLN2, hits give low values",0.796 (active)
same,normalized growth,"S. cerevisiae deletion strains, locus YPR025C, strain CCL1, hits give low values",0.932
same,normalized growth,"S. cerevisiae deletion strains, locus YPR106W, strain ISR1, hits give low values",0.918
same,normalized growth,"S. cerevisiae deletion strains, locus YPR111W, strain DBF20, hits give low values",0.901
same,normalized growth,"S. cerevisiae deletion strains, strain NNK1, hits give low values",0.888
same,normalized growth,"S. cerevisiae deletion strains, strain TSCII, hits give low values",0.921
O=C(O)CCNC(=S)Nc1cccc(C(F)(F)F)c1,normalized growth,"S. cerevisiae deletion strains, locus YAL013W, strain DEP1, hits give low values",0.998
same,normalized growth,"S. cerevisiae deletion strains, locus YBR229C, strain ROT2, hits give low values",1.01
same,normalized growth,"S. cerevisiae deletion strains, locus YCL061C, strain MRC1, hits give low values",0.99
same,normalized growth,[5],1.01
same,normalized growth,"S. cerevisiae deletion strains, locus YDL134C, strain PPH21, hits give low values",0.983
same,normalized growth,"S. cerevisiae deletion strains, locus YDR150W, strain NUM1, hits give low values",1.03
same,normalized growth,"S. cerevisiae deletion strains, locus YEL061C, strain CIN8, hits give low values",1.02
same,normalized growth,"S. cerevisiae deletion strains, locus YGR078C, strain PAC10, hits give low values",1.01
same,normalized growth,"S. cerevisiae deletion strains, locus YGR229C, strain SMI1, hits give low values",0.982
same,normalized growth,[6],0.996
same,normalized growth,"S. cerevisiae deletion strains, locus YHR087W, strain rtc3, hits give low values",1.02
same,normalized growth,"S. cerevisiae deletion strains, locus YJR043C, strain POL32, hits give low values",0.987
same,normalized growth,[1],0.997
same,normalized growth,"S. cerevisiae deletion strains, locus YLR039C, strain RIC1, hits give low values",0.976
same,normalized growth,"S. cerevisiae deletion strains, locus YLR058C, strain SHM2 (second series), hits give low values",0.999
same,normalized growth,"S. cerevisiae deletion strains, locus YLR085C, strain ARP6, hits give low values",0.971
same,normalized growth,"S. cerevisiae deletion strains, locus YLR262C, strain YPT6, hits give low values",0.986
same,normalized growth,"S. cerevisiae deletion strains, locus YML094W, strain GIM5, hits give low values",1.11
same,normalized growth,"S. cerevisiae deletion strains, locus YMR219W, strain ESC1, hits give low values",1
same,normalized growth,"S. cerevisiae deletion strains, locus YMR263W, strain SAP30, hits give low values",0.984
same,normalized growth,[2],1.01
same,normalized growth,"S. cerevisiae deletion strains, locus YNL298W, strain CLA4 (second series), hits give low values",0.985
same,normalized growth,"S. cerevisiae deletion strains, locus YNL322C, strain KRE1, hits give low values",1.01
same,normalized growth,"S. cerevisiae deletion strains, locus YNR030W, strain Alg12, hits give low values",1.03
same,normalized growth,[3],1.04
same,normalized growth,[4],0.918
same,normalized growth,"S. cerevisiae deletion strains, locus YPR135W, strain CTF4, hits give low values",1.06
same,normalized growth,"S. cerevisiae strains, strain wild type, hits give low values",0.966
